Experimental data published in PubChem BioAssay AID651724 (National Center for Advancing Translational Sciences (NCATS), 2012).
Screen size: about 340,000 compounds; about 1,700 (0.5%) were called active. About 2% were inconclusive and are not listed. Only a selection was taken, and actives are over-represented in it overall. Unmarked numbers belong to inactive results. No stated cut-off is given here; in the data, active means activity change below about -65%; inconclusive means mostly about -30% to -63%; inactive means weaker than that.

These compounds were tested on CtBP / adenovirus E1A interaction (AlphaScreen) (assay: qHTS Assay for Inhibitors of the CtBP/E1A Interaction). Settings: AlphaScreen GST-E1A/His-CtBP binding, 1536-well; active compounds read low.
Excerpt: Carboxyl-terminal binding protein (CtBP) is a co-repressor for many transcription factors. […] Our studies have shown that CtBP is overexpressed in multiple human cancers, including lung, breast, and head and neck cancers. In particular, it is over-expressed in 50% of primary lung cancer and 90% of metastatic lesions. CtBP suppresses epithelial-specific genes as well as genes critical for apoptosis, providing the underlying molecular mechanism for its role in tumorigenesis. […] Based on the above data, we hypothesize that 1) CtBP suppresses the pro-apoptotic and epithelial genes, therefore overexpressed CtBP in human cancer cells increases EMT and cancer survival; 2) decreasing CtBP's function represents a targeted therapy for lung cancer and potentially multiple cancer types. As a co-repressor, CtBP binds to E1A and other transcription factors through a conserved peptide motif to carry out its action. Inhibiting this interaction using small molecules can potentially serve as effective cancer therapeutics.
To this end, we have developed a homogenous AlphaScreen assay targeting the CtBP/E1A interaction. We performed a large scale HTS of the Molecular Libraries Small Molecule Repository (MLSMR) to identify inhibitors of the CtBP/E1A interaction as potential anti-cancer therapeutics. Compounds identified can also be used as chemical probes to better understand the biological functions of CtBP.
NIH Chemical Genomics Center [NCGC]
NIH Molecular Libraries Probe Centers Network [MLPCN]
Assay Submitter (PI): Rui Zhao, University of Colorado Denver
The first step of the 5uL AlphaScreen assay is to dispense assay buffer (50 mM Tris, pH 8.0, 300 mM NaCl, 0.05% BSA, 0.02% Tween 20, 1 mM TCEP) into a Greiner 1536 white solid bottom microtiter plate (789175-F). Five microliters is added to Column 1, 4 uL is added to Column 2 and 3 uL is added to Columns 3 through 48. A 5X protein solution (125 nM GST-E1A protein + 125 nM His-tagged CtBP protein) is mixed and 1 uL is dispensed to Columns 3-48. Using a 1536 pintool, 23 nL of compound is transferred to the assay plate and the plate is incubated with a lid at 37 deg C in the dark for two hours. A solution of 5X AlphaScreen beads is mixed (50 ug/mL Glutathione linked donor beads + Nickel chelated acceptor beads) and 1 uL is dispensed to Columns 2-48. The assay plate is incubated for one hour, with a lid, at 37 deg C in the dark. The plate is read using a Perkin Elmer Envision using an AlphaScreen protocol.
On the % scale 0 is the no-effect control and ±100 the full control effect.

SMILES	activity change
O=C(COc1ccccc1F)Nc1nc(-c2ccccn2)cs1	-89% (active)
O=C(OCC(=O)N1CCCC1)c1ccc(Cl)nc1	2.13%
COC(=O)[C@@]12C[C@@H](CC(=O)N3CCC(c4ccccc4)CC3)C(=O)N(Cc3ccccc3)C1=CCC(C)(C)C2	0.365%
CSCCC(c1nnnn1Cc1ccccc1)N1CCN(C/C=C/c2ccccc2)CC1 (stereo not given)	-18.4%
NC(=O)NC(CC(=O)NNC(=O)c1ccccn1)c1ccc(Cl)cc1 (stereo not given)	-76% (active)
Cc1ccc(NC(=O)CSc2nnc(CNC(=O)c3ccccc3F)o2)cc1Cl	-15.1%
C[C@@H]1CN([C@@H](C)CO)C(=O)CCCn2nncc2CO[C@H]1CN(C)C(=O)Nc1ccc(C(F)(F)F)cc1	-18.9%
O=C(Nc1ccccc1)Oc1cccc2cccnc12	-90.3% (active)
Nc1nonc1-n1nnc(C(=O)N/N=C/c2ccccc2O)c1CN1CCCC1	-92.6% (active)
Cc1ccc(C(=O)Oc2coc(CSc3nnc(NC(=O)c4cccs4)s3)cc2=O)cc1C	-16.7%
CC1CCCC(NC(=O)COC(=O)c2ccccc2C(=O)N(C)C2CCCCC2)C1C (stereo not given)	-2.61%
COc1ccc(CC(=O)Nc2ccccc2NC(=O)c2ccco2)cc1OC	5.07%
O=c1[nH]c(NCCO)nnc1Cc1ccc(Cl)cc1	0.739%
O=C(NCCCn1ccnc1)C(=O)NCC1OCCN1S(=O)(=O)c1cc(F)ccc1F (stereo not given)	-71.2% (active)
Cc1nc2ccccc2nc1N/N=C/c1ccc(O)cc1O	-92.6% (active)
CCc1nc2c(OCc3ccc(C(=O)OC)cc3)cccn2c1N(C)C(=O)C(C)C	0.85%
O=c1nc2s/c(=C\c3ccco3)c(=O)n2nc1Cc1ccccc1	-81.2% (active)
Cc1ccc(NC(=O)CSc2nn3c(=O)c(C)nnc3s2)cc1Cl	-85.4% (active)
CN(Cc1cn(Cc2ccc(C(F)(F)F)cc2)nn1)C1CN(Cc2cn(Cc3ccc(C(F)(F)F)cc3)nn2)S(=O)(=O)C1 (stereo not given)	3.64%
Oc1ccc2ccccc2c1N=Nc1nccs1	-93.9% (active)
CC1(C(=O)NS(=O)(=O)c2ccccc2)CCN1C(=O)Cc1ccc(-c2ccccc2)cc1 (stereo not given)	1.02%
CNC(=O)C1CN(C(=O)c2cccc(S(=O)(=O)N3CCc4ccccc43)c2)c2ccccc2O1 (stereo not given)	-7.74%
COCCCNc1ccn2nc(-c3ccc(CC(C)C)cc3)cc2n1	4.88%

SMILES	activity change
O=C(NCCc1ccco1)c1nn(Cc2ccccc2)c(=O)c2ccccc12	-2.1%
O=Cc1cn(CCOc2ccc(F)cc2)c2ccccc12	0%
COc1ccc(NC(=O)C2Cc3c(-c4ccc(Cl)cc4)ccnc3O2)cc1 (stereo not given)	1.32%
O=C(COc1cc2oc(=O)c3c(c2cc1Cl)CCC3)NCCCN1CCOCC1	-65.9% (active)
Cc1ccc(NC(=O)C2CC(=O)N(c3ccc4c(c3)OCCO4)C2)cc1S(=O)(=O)N1CCCCCC1 (stereo not given)	-5.1%
Oc1c(CN2CCN(c3ccc(F)cc3)CC2)cc(Cl)c2cccnc12	-85.8% (active)
Cc1nc2c(OCc3cccc(Cl)c3)cccn2c1N(C)CC1CC1	-6.06%
O=C(N/N=C/c1ccccn1)C12CC3CC(CC(C3)C1)C2	1.59%
CC1(C(=O)NCc2ccc3c(c2)OCO3)CCN1C(=O)Cc1cccc2ccccc12 (stereo not given)	-3.05%
Cc1ccccc1OCCC(=O)Nc1c(C)n(C)n(-c2ccccc2)c1=O	-0.0402%
CCCCCc1c(-c2cccc(Br)c2)ncn1CCc1ccccc1OC	-0.685%
CCN(CC)C(=O)C1=C(C)N(Cc2ccc(F)cc2)C(=O)C(CC(=O)NCc2cccc3ccccc23)C1 (stereo not given)	-2.72%
Cc1ccccc1-c1csc(C(O)c2cccc(Cl)c2)n1 (stereo not given)	3.42%
CCOC(=O)N1CCN(C(=O)CSc2nc(=O)n3cccc(C)c3n2)CC1	-4.84%
COc1cc2ccc(C(C)=O)c(O)c2cc1OC	3.1%
Oc1ccc(-c2nc3ccccc3nc2-c2ccc(O)cc2O)c(O)c1	-12.2%
NC(=S)NN=Cc1ccc(OC(=O)COc2cc(Cl)c(Cl)cc2Cl)cn1	-89.3% (active)
COCC1CCCCN1C(=O)c1cc(COc2ccc(C)c(C)c2)on1 (stereo not given)	-0.436%
O=C(CN1C(=O)C2C3C=CC(C3)C2C1=O)NCCc1ccccc1Cl (stereo not given)	12.6%
COc1cccc(-n2c(SCC(=O)NC3CCCCC3)nc3n[nH]c(C)c3c2=N)c1	-66.5% (active)
Cc1noc(C)c1-c1ccc(C(=O)NCc2ccncc2)c2occc12	-17.7%
Cc1ccc2cccc([N+](=O)[O-])c2n1	-11.4%
Cc1cccc(C(=O)C(O)(c2ccccc2)C2CCCCC2=O)c1 (stereo not given)	3.76%

SMILES	activity change
C[C@@H]1CN([C@H](C)CO)C(=O)c2cc(Br)cnc2O[C@@H]1CN(C)Cc1cncnc1	-16.6%
O=C(NCCOc1ccccc1)c1ccccc1F	0.486%
CCCCNC(=O)C[C@@H]1C[C@@]2(C(=O)OC)CC(C)(C)CC=C2N(Cc2ccco2)C1=O	2.24%
CCOc1ccc(N2C(=O)CSC2=NC#N)cc1	-0.654%
CCCCNC(=O)CSc1nc2n[nH]c(C)c2c(=N)n1-c1cccc(Cl)c1C	-0.913%
NS(=O)(=O)c1ccc(CCNS(=O)(=O)c2cccc3cccnc23)cc1	3.18%
N#CCCN(C(=S)Nc1ccc(Cl)c(Cl)c1)C1CCCCC1	0%
CCOC(=O)[C@]12CCCC=C1N(Cc1ccc3c(c1)OCO3)C(=O)[C@H](CC(=O)NCc1cccs1)C2	-17.2%
OC[C@@H]1CN(Cc2ccc(-c3ccccc3)cc2)C[C@H](n2cnc3c(NC4CCCC4)ncnc32)O1	-10.7%
CCN(CC)C(=O)CSc1nc2ccccc2o1	4.11%
COC(=O)[C@@]12C[C@@H](CC(=O)NCCCCc3ccccc3)C(=O)N(Cc3ccccc3)C1=CCC(C)(C)C2	-0.75%
C#Cc1ccc(NC(=O)C2(C)CCN2C(=O)Cc2ccc(-c3ccccc3)cc2)cc1 (stereo not given)	0.392%
NC(=O)N/N=C\c1cccs1	-12.4%
CCOC(=O)c1cc(-c2sc(NC(=O)c3ccccc3)nc2C)n(Cc2ccccc2)n1	0.44%
COc1ccc(Cc2nnc(SCC(=O)Nc3ccc(C)c(Cl)c3)[nH]c2=O)cc1	-19.5%
CC(C)Sc1ncnc2c1cnn2-c1ccccc1	0.575%
COc1ccc(Cc2nnc(SC)[nH]c2=O)cc1	0.0747%
Cc1cc(C(=O)N/N=C/c2ccccn2)c2ccccc2n1	-14.7%
Cc1nnc(N/N=C/c2ccccn2)[nH]c1=O	-90.3% (active)
Cc1nc2c(OCc3ccc(Cl)cc3Cl)cccn2c1N(C)CC1CC1	-25.5%
O=C(N/N=C/c1cc([N+](=O)[O-])ccc1O)/C(=C\c1cccs1)NC(=O)c1ccccc1	-94.1% (active)
COc1ccc(-c2coc3c(C(=O)NC(C)C)cccc23)c(C)c1	-12.9%
CNC(=S)N1CCN(c2ccccn2)CC1	5.96%

SMILES	activity change
Cc1cc(Nc2ccc(N3CCOCC3)cc2)c2cccc(C)c2n1	-16.1%
CCC(C(=O)OCCN(CC)CC)c1ccccc1 (stereo not given)	-0.583%
Cc1ccc(S(=O)(=O)CC(=O)Nc2c(C)n(C)n(-c3ccccc3)c2=O)cc1	-13.1%
NC(c1csc(NC(=O)Nc2cccc(C(F)(F)F)c2)n1)C1CCCCC1 (stereo not given)	-2.68%
Cc1ccc(-n2c(SCC(=O)NCCC3=CCCCC3)nc3n[nH]c(C)c3c2=N)cc1Cl	-20.7%
CCCCN1C[C@H](c2ccc(Br)cc2)[C@@H](CC(=O)Nc2ccc(Br)cc2)C1=O	-4.21%
Cc1cccc(C)c1Cn1c(C)c(C(=O)NCc2cccc(Cl)c2)sc1=O	-20%
O=[N+]([O-])c1ccccc1S(=O)(=O)Nc1cccc2cccnc12	-78.7% (active)
COc1ccc(OCC(=O)Nc2ccc(NC(=O)c3ccco3)c(C)c2)cc1	-2.52%
O=C(CSc1cccc2cccnc12)N/N=C/c1cccnc1	-93.9% (active)
CCOC(=O)N1CCN(C(c2ccnc3ccccc23)c2nnnn2-c2c(C)cccc2C)CC1 (stereo not given)	0%
CCCOc1ccc(F)cc1-c1cc(C(=O)NCc2ccc(F)cc2)[nH]n1	0%
Cc1n[nH]c(=O)nc1N/N=C/c1cccs1	-89.5% (active)
Cc1ccc(S(=O)(=O)NC2CCCCCC2)cc1	10.7%
CCCCCNC(=O)C1C(=O)Nc2ccccc2C(=O)N1C(C)(C)C (stereo not given)	-0.209%
COc1ccc(/C=N/Nc2ncnc3sc4c(c23)CCCC4)cc1O	-87.1% (active)
CC(C)(C)OC(=O)NCCCCCNC(=O)c1nc[nH]c1C(=O)NCc1ccccc1	4.97%
CC(C)C[C@@H](COCc1ccc(Cl)cc1)N1CCN(C(=O)c2ccc(Cl)cc2Cl)CCC1=O	0%
O=C1CC[C@@H](C(=O)N2CSC[C@@H]2C(=O)Nc2ccc(C(F)(F)F)cc2)N1	2.94%
O=C1c2ccccc2C(=O)N1CCCc1nc(-c2ccccc2)no1	5.59%
CNc1cncc(-c2ccc(NS(C)(=O)=O)cc2)n1	0.0496%
